# Bioassay records deposited in PubChem BioAssay by several laboratories.
# Rows were chosen to be rich in hits. Some 0.77% of all compounds tested hit in one or more screens of this group.
# Rv3671c inh: Rv3671c (M. tuberculosis) protease inhibition; P9WHR9; inhibition, % at 5.96 µM; actives 0.048% (n = 320,000); AID 2606; in the data active = inhibition above about 38%;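 also: extracellular domain of Rv3671c used as enzyme; 0% = enzyme with DMSO and 100% = no enzyme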
# Target sequence (P9WHR9 whole entry, looked up, the tested form may be a part): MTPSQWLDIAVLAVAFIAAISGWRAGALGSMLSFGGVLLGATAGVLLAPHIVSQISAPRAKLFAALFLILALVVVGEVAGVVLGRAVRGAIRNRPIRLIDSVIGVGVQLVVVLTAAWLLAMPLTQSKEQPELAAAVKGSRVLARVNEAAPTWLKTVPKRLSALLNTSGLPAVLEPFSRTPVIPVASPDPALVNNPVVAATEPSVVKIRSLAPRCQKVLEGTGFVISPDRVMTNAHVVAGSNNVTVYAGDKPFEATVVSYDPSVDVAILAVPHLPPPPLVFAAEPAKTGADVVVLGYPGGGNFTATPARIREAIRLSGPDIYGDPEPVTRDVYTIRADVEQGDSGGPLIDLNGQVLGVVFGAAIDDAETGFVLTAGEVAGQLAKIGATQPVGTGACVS
# RecA splice inh: blocks M. tuberculosis RecA intein splicing; cell-free RecA intein splicing, fluorescence; inhibition, % (no concentration beside the values); AID 2221; actives 0.75% (n = 290,000); in the data active = inhibition above about 30%;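 also: 0% = vehicle wells and 100% = reference inhibitor control wells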
# Mtb UGM inh: Mtb UDP-galactopyranose mutase inhibition; P9WIQ1; purified UGM, fluorescence polarization probe displacement; inhibition, % at 10 µM; actives 0.06% (n = 320,000); AID 504406; in the data active = inhibition above about 10%, passing the limit was not always enough
# Mtb bLac sens: beta-lactam sensitization of Mtb H37Rv; M. tuberculosis H37Rv growth with meropenem, percent inhibition; inhibition, % at 25 µM; actives 0.27% (n = 330,000); AID 434955;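 also: growth measured after seven days incubation then overnight dye step; 0% = bacteria only wells and 100% = bacteria with antibiotic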
# Mtb hypoxia inh: reduces hypoxia-regulated biosensor signal in M. tuberculosis; M. tuberculosis hypoxia-regulated fluorescent reporter, fluorescence; fluorescence inhibition, % (no concentration beside the values); actives 0.1% (n = 300,000); AID 1159583; in the data active = fluorescence inhibition mostly above about 23%, no sharp cut-off; inactive = mostly below about 17%
# GFP chromophore: counter-screen GFP chromophore formation inhibition. actives 83% (n = 2,100). shares compounds with RecA splice inh. AID 434968. cell-free GFP chromophore formation, fluorescence. EC50, µM
# * = called active by the depositor; . = no result shown; ! = repeats disagree. Unless noted, no rule for the calls is given here.
SMILES,Rv3671c inh,RecA splice inh,Mtb UGM inh,Mtb bLac sens,Mtb hypoxia inh,GFP chromophore
COC(=O)c1ccc(C(=O)OC)c(-n2c(=O)c3ccccc3c3ccccc3c2=O)c1,-11,40*,0,5,18,25*
CC1=Nc2cccc3cccc(c23)N1C,-6,78*,-1,6,.,>38
CC[C@@H](C)[C@H](NC(=O)OC(C)(C)C)c1nnc(S(=O)(=O)Cc2cc(C)ccc2C)o1,-8,.,1,42,2,.
CC(C)[C@H](NC(=O)OC(C)(C)C)c1nnc(S(=O)(=O)Cc2c(F)cccc2Cl)o1,10,56*,-3,17,5,23*
CC(=O)Nc1ccc(SC(CCN2CCC(C(C)(C)C)CCC2=O)c2ccccc2)cc1 (configuration not stated),.,.,.,.,0,.
CCCn1c(=O)[nH]c(=O)c2c1nc(-c1ccccc1OC(F)F)n2CCOC,0,0,-1,-21,7,.
O=c1[nH]c(Nc2ccccc2)cc2cc(Br)ccc12,-153,90*,-2,21,19,6*
CC(=O)Nc1ccc(NC(=O)CSc2ncc(C(=O)Nc3ccc(F)cc3)c(=O)n2C)cc1,-6,32*,0,3,10,>38
Cn1c(-[n+]2c(-c3ccccc3)cc(-c3ccccc3)cc2-c2ccccc2)nc2c([N+](=O)[O-])cccc21,-1,33*,0,56,18,30*
O=C(OCC#CCSc1nnc(-c2ccccc2)o1)c1ccco1,0,4,-1,99,.,.
O=C1C(Nc2ccc(O)cc2)=CC(=NS(=O)(=O)c2cccs2)c2ccccc21,.,.,.,.,2,.
NC(=O)c1ncn(C2OC(CO)C(O)C2O)c1O (configuration not stated),.,.,.,.,6,.
Cc1cc(-c2[nH]nc3c2C(c2ccsc2)C(C#N)=C(N)O3)c(C)s1 (configuration not stated),3,86*,-7,-9,.,6.6*
COC(=O)N=Cc1c(NCc2ccccc2)nc2c(C)cccn2c1=O,.,.,.,.,2,.
Cc1c(C(=O)N2CCN(S(=O)(=O)c3cccs3)CC2)oc2ccc(F)cc12,-8,.,-1,5,-6,.
COC1=C(c2ccccc2)C(=O)c2ccccc2C1=O,-18,69*,2,4,9,14*
CCCN(C(=O)Cn1ncc2c([nH]c3ccccc32)c1=O)c1ccccc1C,1,-1,0,2,8,.
COc1ccc(C(c2c(C)[nH][nH]c2=O)c2c(C)[nH][nH]c2=O)cc1Br,-7,98*,0,-3,9,0.59*
O=[N+]([O-])c1ccc(O)c2ncccc12,-2,43*,-1,82,.,25*
O=C(CN1C(=O)/C(=C2\SC(=S)N(CCS(=O)(=O)O)C2=O)c2ccccc21)Nc1cccc(Br)c1,-2,46*,4,1,0,25*
C#CCOCCOCCOCCNc1nc(N2CCN(C(=O)C(CCC(=O)O)n3cc(C(N)Cc4ccc(O)cc4)nn3)CC2)nc(N2CCN(C(=O)C(Cc3cc4ccccc4[nH]3)n3cc(C(N)CC(C)C)nn3)CC2)n1 (configuration not stated),.,.,.,.,-4,.
O=C(NCCc1ccccc1)C(c1cccs1)N(C(=O)CCl)c1ccc(Cl)cc1 (configuration not stated),-6,74*,0,73,19,0.51*
CN1c2ccccc2C(C)(C)C12C=Nc1c(ccc3ccccc13)O2 (configuration not stated),-68,79*,-1,2,.,25*
CCOC(=O)c1[nH]c(=O)c2ccccc2c1O,-18,56*,-2,2,2,26*
COc1cccc(/C=C2\SC(=S)N(CCCC(=O)N(CCO)c3ccccc3)C2=O)c1,-2,37*,1,2,8,32*
SMILES,Rv3671c inh,RecA splice inh,Mtb UGM inh,Mtb bLac sens,Mtb hypoxia inh,GFP chromophore
COCc1[nH]nc2c1C(c1ccsc1)C(C#N)=C(N)O2 (configuration not stated),-5,64*,-1,1,3,35*
OCC(O)C(O)C(OC1OC(CO)C(O)C(O)C1O)C(O)CO (configuration not stated),.,.,.,.,2,.
O=C(NCCO)C(=O)Nc1cc2c3c(c1)CC(=O)N3CCC2,-6,21,4,0,-6,.
COC(=O)C1=C(C(=O)OC)C2N(C)c3ccccc3[C@@]23CC(C(=O)OC)N(C(=O)c2ccc(Br)cc2)C3=N1 (some centres not stated),.,.,.,.,2,.
COc1cc(CCCN2CCNCC2CC2CCCCC2)cc(OC)c1OC (configuration not stated),.,.,.,.,-1,.
Cc1[nH]nc2c1C(c1c[nH]c3ccccc13)C(C#N)=C(N)O2 (configuration not stated),1,90*,4,1,.,7.5*
O=C(CCl)N1c2ccccc2CCc2ccccc21,-7,80*,0,100,.,22*
COc1ccc(/C=C2\SC(=S)N(CCC(=O)Nc3cccc(O)c3)C2=O)cc1OC,-42,2,1,-3,7,.
CCOc1cc(C(c2c(C)[nH][nH]c2=O)c2c(C)[nH][nH]c2=O)ccc1O,-23,96*,-1,3,-1,1.1*
COc1ccc(C)cc1NC(=O)c1cccc(C(=O)Nc2cc(C)ccc2OC)c1,0,-1,1,4,-11,.
COc1ccc(-c2nnc(Sc3nc4ccccc4o3)c3ccccc23)cc1,-1,53*,0,-5,4,1.5*
CCC(=O)N/N=C(\C)CC(=O)Nc1cccc([N+](=O)[O-])c1,3,76*,2,2,.,29*
NS(=O)(=O)c1ccc(NC2=CC(=O)C(=O)c3ccccc32)cc1,-83,92*,-3,5,.,2.6*
Nc1cccc2c(O)cccc12,0,56*,-2,0,-4,37*
Cc1noc2ncnc(Sc3ccccc3Cl)c12,1,45*,2,100,.,38*
CCOC1OC(C(=O)N2CCN(Cc3ccccc3)CC2)=CC(c2ccccc2)C1CCCO (configuration not stated),.,.,.,.,2,.
CC(=O)C1=C(C)OC(N)=C(C#N)C1c1ccncc1 (configuration not stated),0,-1,2,-9,.,.
Nc1nc2c(nc(Br)n2C2OC3COP(=O)(O)OC3C2O)c(=O)[nH]1 (configuration not stated),.,.,.,.,-5,.
CCOC1OC(C(=O)O)=CC(C(C)(C)C)C1CCCO (configuration not stated),.,.,.,.,13,.
CCOC(=O)C1=C(C)NC(=O)NC1c1ccc(OC(=O)c2ccco2)c(OC)c1 (configuration not stated),3,6,1,-4,6,.
CC1CCCN(C(=O)COc2ccc(NC(=O)c3cccs3)cc2)C1 (configuration not stated),0,44*,1,4,19,>38
